# Results taken from the supplement of paper PMC10849652.
# About 8,800 targets were measured; listed, in parts, are those with a hit and a random draw of the rest. About 0.5% of all pairs of compound and target were hits. A number with no mark means an inactive call.
# Assays:
# Assay in all cases: log2 fold change, soluble protein after heating vs DMSO (PISA); higher = thermal stabilisation; K562 lysate, 10 uM; active = over 0.2 and 3.5 SD of the protein, either way, in both replicates (recomputed)
# erlotinib = compound: C#Cc1cccc(Nc2ncnc3cc(OCCOC)c(OCCOC)cc23)c1 [erlotinib]
# Procedure, shortened: (§1)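 K562 pellets were dounce-homogenised in PBS pH 7.4 with 1 mM MgCl2, and the crude extract at 1 mg/mL protein was treated with 10 μM compound for 30 min. Aliquots were heated for 3 min across 48°C-58°C, pooled, and brought to 0.5% NP-40 at 4°C; soluble protein was the supernatant after 21,000xg for 90 min. Soluble protein was quantified by TMTpro 16plex LC-MS/MS with channel sums equalised, and reported as log2 fold change in thermal stability against DMSO controls, with values from duplicates.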
# [1] = compound: C/C(=N\NC(=O)C1=CC(=CC=C1)S(=O)(=O)N2CCOCC2)/C3=C(C=CC(=C3)Cl)O
# Procedure, shortened: as §1
# [2] = compound: C1=CC(=CC=C1C2=NC3=C(N2)C=C(C=C3)C(=O)N)OC4=CC=C(C=C4)Cl
# Procedure, shortened: as §1
# [3] = compound: C1=CC2=C(C=CC(=C2)/C=C\3/C(=O)NC(=NCC4=CC=CS4)S3)N=C1
# Procedure, shortened: as §1
# [4] = compound: C1=CC2=NC=CN=C2C=C1/C=C/3\C(=O)NC(=O)S3
# Procedure, shortened: as §1
# [5] = compound: C1=CC=C(C=C1)C2=NC(=C(N2)C3=CC=NC=C3)C4=CC(=C(C=C4)Cl)O
# Procedure, shortened: as §1
# [6] = compound: C1=CC=C2C(=C1)C3=NNC4=CC=CC(=C43)C2=O
# Procedure, shortened: as §1
# [7] = compound: C1CCN(C1)C(=O)NC2=CC=CC(=C2)NC3=NC=C(C(=N3)NCCC4=CN=CN4)Br
# Procedure, shortened: as §1
# [8] = compound: C1CN(CCC1(CC2=CC=C(C=C2)Cl)N)C3=NC=NC4=C3C=CN4
# Procedure, shortened: as §1
# IRAK-1-4 Inhibitor I = compound: C1COCCN1CCN2C3=CC=CC=C3N=C2NC(=O)C4=CC(=CC=C4)[N+](=O)[O-] [IRAK-1-4 Inhibitor I]
# Procedure, shortened: as §1
# Sequence of UniProt O00541 (O00541 whole entry, looked up): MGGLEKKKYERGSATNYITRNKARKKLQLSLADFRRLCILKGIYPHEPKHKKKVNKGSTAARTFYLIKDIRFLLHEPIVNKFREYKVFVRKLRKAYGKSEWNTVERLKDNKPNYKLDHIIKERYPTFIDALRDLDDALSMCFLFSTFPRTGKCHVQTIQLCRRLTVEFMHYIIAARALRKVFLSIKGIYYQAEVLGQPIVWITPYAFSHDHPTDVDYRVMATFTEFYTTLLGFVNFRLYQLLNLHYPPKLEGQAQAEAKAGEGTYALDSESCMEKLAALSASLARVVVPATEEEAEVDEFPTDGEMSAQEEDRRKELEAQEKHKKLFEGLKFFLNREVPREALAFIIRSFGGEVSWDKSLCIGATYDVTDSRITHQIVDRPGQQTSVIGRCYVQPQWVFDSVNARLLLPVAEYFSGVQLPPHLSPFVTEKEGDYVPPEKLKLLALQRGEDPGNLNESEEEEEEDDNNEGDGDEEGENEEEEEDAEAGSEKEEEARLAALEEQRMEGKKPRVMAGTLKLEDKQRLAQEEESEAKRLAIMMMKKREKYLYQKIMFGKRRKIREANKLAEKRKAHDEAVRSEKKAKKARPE
# Sequence of UniProt Q9ULR3 (Q9ULR3 whole entry, looked up): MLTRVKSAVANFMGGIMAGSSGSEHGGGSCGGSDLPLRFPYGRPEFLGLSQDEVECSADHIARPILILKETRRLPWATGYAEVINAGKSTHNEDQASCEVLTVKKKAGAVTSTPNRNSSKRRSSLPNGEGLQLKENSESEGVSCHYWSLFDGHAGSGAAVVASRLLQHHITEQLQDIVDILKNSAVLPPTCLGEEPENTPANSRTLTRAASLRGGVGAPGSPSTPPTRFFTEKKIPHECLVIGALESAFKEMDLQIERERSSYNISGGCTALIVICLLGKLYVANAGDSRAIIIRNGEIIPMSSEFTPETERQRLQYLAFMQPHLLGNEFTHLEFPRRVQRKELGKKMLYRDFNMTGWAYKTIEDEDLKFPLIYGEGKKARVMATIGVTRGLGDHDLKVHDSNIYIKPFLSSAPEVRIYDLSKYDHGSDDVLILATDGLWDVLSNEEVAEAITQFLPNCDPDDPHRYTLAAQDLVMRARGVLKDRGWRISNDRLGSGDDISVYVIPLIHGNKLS
# Sequence of UniProt Q53EL6 (Q53EL6 whole entry, looked up): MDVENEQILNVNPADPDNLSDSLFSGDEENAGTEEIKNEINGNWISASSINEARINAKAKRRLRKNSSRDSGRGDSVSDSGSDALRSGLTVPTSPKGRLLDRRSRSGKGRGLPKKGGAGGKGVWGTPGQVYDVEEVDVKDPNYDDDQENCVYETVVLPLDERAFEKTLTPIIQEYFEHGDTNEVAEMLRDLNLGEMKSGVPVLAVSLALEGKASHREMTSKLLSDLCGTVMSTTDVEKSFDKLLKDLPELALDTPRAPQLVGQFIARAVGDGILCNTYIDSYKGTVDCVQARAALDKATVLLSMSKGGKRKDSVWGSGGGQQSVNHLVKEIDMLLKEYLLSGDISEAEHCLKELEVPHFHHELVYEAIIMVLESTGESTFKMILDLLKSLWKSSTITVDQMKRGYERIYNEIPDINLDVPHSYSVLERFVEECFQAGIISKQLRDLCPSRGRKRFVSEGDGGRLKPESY
# Sequence of UniProt Q9UNP9 (Q9UNP9 whole entry, looked up): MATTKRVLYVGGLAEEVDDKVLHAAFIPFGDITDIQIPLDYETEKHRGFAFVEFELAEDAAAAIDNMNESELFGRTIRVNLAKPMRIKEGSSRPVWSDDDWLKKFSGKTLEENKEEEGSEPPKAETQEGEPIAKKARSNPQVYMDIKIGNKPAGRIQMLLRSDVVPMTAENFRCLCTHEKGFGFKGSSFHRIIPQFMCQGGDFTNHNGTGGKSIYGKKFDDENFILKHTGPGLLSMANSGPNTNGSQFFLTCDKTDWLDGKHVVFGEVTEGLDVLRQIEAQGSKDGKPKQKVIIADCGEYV
# Sequence of UniProt Q9UBF8 (Q9UBF8 whole entry, looked up): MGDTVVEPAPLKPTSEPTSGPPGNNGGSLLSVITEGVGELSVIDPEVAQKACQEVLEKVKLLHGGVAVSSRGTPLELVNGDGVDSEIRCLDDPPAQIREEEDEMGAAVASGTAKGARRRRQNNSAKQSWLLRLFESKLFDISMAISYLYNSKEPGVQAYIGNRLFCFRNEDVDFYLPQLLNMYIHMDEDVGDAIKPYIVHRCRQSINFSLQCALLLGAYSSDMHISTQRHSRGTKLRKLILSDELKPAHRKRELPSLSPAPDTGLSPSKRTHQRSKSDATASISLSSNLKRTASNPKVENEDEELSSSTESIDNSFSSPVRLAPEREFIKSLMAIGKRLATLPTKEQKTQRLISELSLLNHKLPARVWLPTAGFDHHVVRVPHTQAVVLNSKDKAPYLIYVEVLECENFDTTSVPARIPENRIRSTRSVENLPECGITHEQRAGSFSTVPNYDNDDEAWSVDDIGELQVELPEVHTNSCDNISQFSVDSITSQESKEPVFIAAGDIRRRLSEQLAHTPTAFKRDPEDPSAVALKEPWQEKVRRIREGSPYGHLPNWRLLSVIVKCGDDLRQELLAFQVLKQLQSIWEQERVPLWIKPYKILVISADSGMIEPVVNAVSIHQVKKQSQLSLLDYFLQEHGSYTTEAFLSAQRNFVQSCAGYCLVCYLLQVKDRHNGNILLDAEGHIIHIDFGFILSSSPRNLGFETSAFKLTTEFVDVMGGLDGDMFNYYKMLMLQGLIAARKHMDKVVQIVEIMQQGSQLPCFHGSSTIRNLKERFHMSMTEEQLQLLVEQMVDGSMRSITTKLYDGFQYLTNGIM
# Sequence of UniProt Q9P215 (Q9P215 whole entry, looked up): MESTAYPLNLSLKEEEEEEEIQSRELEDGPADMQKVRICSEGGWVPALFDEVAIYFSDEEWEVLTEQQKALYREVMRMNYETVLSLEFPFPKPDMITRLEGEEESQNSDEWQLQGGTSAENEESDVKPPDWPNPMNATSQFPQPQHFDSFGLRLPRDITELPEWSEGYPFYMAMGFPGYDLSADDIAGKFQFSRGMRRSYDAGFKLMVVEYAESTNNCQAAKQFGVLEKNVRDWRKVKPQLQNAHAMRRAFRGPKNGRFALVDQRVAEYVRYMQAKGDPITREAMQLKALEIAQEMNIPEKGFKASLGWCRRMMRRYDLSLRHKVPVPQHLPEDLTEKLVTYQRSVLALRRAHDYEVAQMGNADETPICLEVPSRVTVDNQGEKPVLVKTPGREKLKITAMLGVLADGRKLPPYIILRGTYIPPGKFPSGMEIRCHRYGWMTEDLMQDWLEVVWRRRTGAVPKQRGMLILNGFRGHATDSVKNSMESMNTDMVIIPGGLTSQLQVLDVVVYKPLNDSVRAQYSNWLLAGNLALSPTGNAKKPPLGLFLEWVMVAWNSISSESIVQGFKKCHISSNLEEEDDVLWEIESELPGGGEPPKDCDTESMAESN
# Sequence of UniProt O00764 (O00764 whole entry, looked up): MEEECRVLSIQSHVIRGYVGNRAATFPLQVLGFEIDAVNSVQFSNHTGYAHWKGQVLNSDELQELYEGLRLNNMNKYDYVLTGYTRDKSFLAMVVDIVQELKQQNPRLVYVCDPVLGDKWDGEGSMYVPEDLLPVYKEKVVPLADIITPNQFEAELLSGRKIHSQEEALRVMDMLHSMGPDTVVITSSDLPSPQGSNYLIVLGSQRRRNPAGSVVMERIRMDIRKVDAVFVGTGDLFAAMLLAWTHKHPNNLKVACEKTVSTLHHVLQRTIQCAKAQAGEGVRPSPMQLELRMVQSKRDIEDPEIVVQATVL
# Sequence of UniProt O95336 (O95336 whole entry, looked up): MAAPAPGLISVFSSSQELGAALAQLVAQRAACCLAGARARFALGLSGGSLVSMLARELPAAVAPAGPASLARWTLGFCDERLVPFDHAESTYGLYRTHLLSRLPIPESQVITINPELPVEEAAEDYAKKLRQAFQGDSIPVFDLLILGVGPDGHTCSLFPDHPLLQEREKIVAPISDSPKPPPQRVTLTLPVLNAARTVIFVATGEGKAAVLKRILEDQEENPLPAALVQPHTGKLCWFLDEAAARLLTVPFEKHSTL
# Sequence of UniProt Q15366 (Q15366 whole entry, looked up): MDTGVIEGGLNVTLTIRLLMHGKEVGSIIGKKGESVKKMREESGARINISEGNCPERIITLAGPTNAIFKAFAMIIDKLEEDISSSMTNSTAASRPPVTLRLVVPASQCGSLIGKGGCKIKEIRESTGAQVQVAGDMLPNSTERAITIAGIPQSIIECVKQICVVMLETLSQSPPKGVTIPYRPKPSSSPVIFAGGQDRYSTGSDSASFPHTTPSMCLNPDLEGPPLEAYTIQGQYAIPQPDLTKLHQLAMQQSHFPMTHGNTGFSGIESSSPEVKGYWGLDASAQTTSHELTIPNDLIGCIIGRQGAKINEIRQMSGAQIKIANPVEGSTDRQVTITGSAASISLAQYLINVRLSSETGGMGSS
# Sequence of UniProt P05771 (P05771 whole entry, looked up): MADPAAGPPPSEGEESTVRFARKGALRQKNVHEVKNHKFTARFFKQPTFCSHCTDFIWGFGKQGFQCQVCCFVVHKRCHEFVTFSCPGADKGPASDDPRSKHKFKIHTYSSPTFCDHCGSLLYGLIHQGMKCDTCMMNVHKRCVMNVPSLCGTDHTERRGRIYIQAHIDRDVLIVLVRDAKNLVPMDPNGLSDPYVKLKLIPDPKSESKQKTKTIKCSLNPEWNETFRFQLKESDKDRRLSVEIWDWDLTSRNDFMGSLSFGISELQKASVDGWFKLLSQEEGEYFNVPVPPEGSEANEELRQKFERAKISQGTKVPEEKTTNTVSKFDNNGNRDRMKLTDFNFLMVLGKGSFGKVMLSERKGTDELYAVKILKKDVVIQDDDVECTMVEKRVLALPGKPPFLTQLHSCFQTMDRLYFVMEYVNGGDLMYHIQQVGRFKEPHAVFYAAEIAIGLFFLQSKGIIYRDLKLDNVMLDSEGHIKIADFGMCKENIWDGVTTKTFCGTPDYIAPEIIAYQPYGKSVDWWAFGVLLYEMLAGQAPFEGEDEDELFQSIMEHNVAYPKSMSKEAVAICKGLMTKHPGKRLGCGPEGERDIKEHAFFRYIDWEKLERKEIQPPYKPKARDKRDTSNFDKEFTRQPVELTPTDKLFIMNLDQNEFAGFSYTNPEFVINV
Target,log2 fold change (erlotinib),log2 fold change [1],log2 fold change [2],log2 fold change [3],log2 fold change [4],log2 fold change [5],log2 fold change [6],log2 fold change [7],log2 fold change [8],log2 fold change (IRAK-1-4 Inhibitor I)
PDIA4 (UniProt P13667),-0.011,0.062,0.005,-0.017,-0.008,0.006,0,0.04,0.007,-0.001
PDXK (UniProt O00764),-0.003,0.02,0.103,-0.019,-0.02,-0.008,0.021,0.037,-0.012,0.018
PMPCA (UniProt Q10713),-0.034,-0.012,0.073,0.008,-0.006,0.043,-0.014,-0.026,-0.012,0.007
PRKD3 (UniProt O94806),-0.041,0.105,-0.123,-0.145,0.039,0.115,0.123,-0.163,-0.115,0.053
PGLS (UniProt O95336),-0.019,-0.026,-0.08,-0.039,-0.039,-0.077,-0.04,-0.112,0.025,-0.043
POLR2G (UniProt P62487),0.02,0.012,0.044,-0.005,0.029,0.022,0.036,-0.002,0.02,0.03
PRRC2A (UniProt P48634),-0.026,-0.018,0.073,-0.002,0.006,-0.09,0.014,0.01,0.006,0.026
PI4KB (UniProt Q9UBF8),0.017,-0.108,-0.011,0.038,0.173,0.011,0.193,0.01,-0.065,-0.003
PPME1 isoform 4 (UniProt Q9Y570),-0.002,-0.006,0.023,-0.005,-0.035,0.017,0.065,0.013,0.01,-0.006
PPM1H (UniProt Q9ULR3),-0.048,-0.045,0.25 (active),0.021,-0.049,0.009,0.011,-0.039,0.101,0.037
PRKCB isoform 2 (UniProt P05771),0.053,-0.191,0.07,-0.043,-0.004,-0.064,-0.12,-0.149,0.019,-0.02
PKN1 isoform 2 (UniProt Q16512),-0.014,0.007,0.018,-0.048,-0.042,-0.004,-0.175,-0.191,-0.203,-0.174
PRMT8 (UniProt Q9NR22),0.01,-0.003,0.009,-0.046,-0.015,0.024,-0.031,-0.012,0.013,0.024
PDCD6IP (UniProt Q8WUM4),-0.016,0.021,-0.036,0,0.108,0.03,0.013,0.07,0.012,-0.094
PUS1 (UniProt Q9Y606),0.033,-0.174,0.007,0.01,0.024,0.005,-0.06,0.016,-0.021,0.004
PCBP2 isoform 3 (UniProt Q15366),-0.017,0.005,-0.027,0.018,0.034,0.012,0.042,0.038,-0.022,-0.026
PPIE (UniProt Q9UNP9),0.005,-0.022,0.064,0.031,-0.008,0.001,-0.002,-0.025,0.025,-0.019
PRKACB isoform 2 (UniProt P22694),-0.033,-0.03,-0.03,0.04,-0.028,-0.019,0.129,0.352 (active),0.354 (active),0.009
PLEKHO2 (UniProt Q8TD55),0.188,0.008,-0.023,0.106,-0.06,0.184,-0.014,-0.075,0.186,-0.004
POLD1 (UniProt P28340),0.016,-0.05,0.013,0.008,-0.008,0.015,-0.029,-0.006,0.007,-0.01
PFAS (UniProt O15067),0.014,0.03,0.006,0.015,0.011,-0.017,-0.018,-0.026,0.001,-0.006
PRKCSH (UniProt P14314),-0.027,0.013,0.01,-0.012,-0.012,0.023,0.07,0.027,-0.027,0.005
PRMT5 (UniProt O14744),0.002,0,0.032,0.006,0.007,0.017,0.017,0.012,0.019,0.003
PI4K2B (UniProt Q8TCG2),0.023,0.035,-0.041,-0.089,-0.002,-0.047,0.009,-0.07,0.136,0.026
PES1 (UniProt O00541),0,-0.071,-0.014,-0.044,-0.001,0.001,-0.012,0.025,-0.056,0.037
PDCD4 (UniProt Q53EL6),0,-0.052,-0.02,-0.003,-0.004,-0.026,0.014,-0.011,0.008,0.015
POGK (UniProt Q9P215),0.052,0.053,0.034,-0.059,-0.023,0.104,-0.03,0,0.022,0.025
PIP4P2 (UniProt Q8N4L2),0.023,0.039,-0.03,0.032,-0.076,0.019,-0.029,0.034,0.022,-0.054
PRMT7 (UniProt Q9NVM4),-0.042,0.004,0.024,0.038,0.008,-0.023,-0.083,-0.033,-0.031,-0.008
